26 molecules from PubChem BioAssay (NCI) can be followed below.

Compounds without any hit were thinned out: in the full panel of roughly 83,000, 20% have a hit.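 The test compound was applied at a single concentration to cells in 96-well plates for 48 hours, and percent growth was recorded.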 Active and inactive are the calls of the source. How the source made its calls: active means growth percent below 10; inactive means the rest.

In the assay the test system is MALME-3M melanoma. Description: NCI-60 one-dose screen, 48 h (100 = growth as untreated, 0 = no growth, -100 = all killed). To be noted: 10 µM unless noted.
As to `COc1ccc(-c2cnc3ccnn3c2-c2cc(OC)c(OC)c(OC)c2)cc1`, the growth was 67.5% (inactive).

For the molecule `COc1cc2cc(C(=O)Nc3ccccc3)c(N)nc2cc1OC`, the growth is -78.2% (active).

In the case of `O=C(C=P(c1ccccc1)(c1ccccc1)c1ccccc1)CCl`, the growth was -69.7% (active).

Take `CCCCCCCCCCCCCCCCS(=O)(=O)Nc1cc(C(=O)NN)cc(C(=O)NN)c1`: the growth is 85.4% (inactive).

For the molecule `COS(=O)(=O)CCN(CCOS(C)(=O)=O)S(C)(=O)=O`, the growth is 98.9% (inactive).

In the case of `CCn1c(CN2CCN(Cc3ccccc3)CC2)nc2cc(NC(=O)c3cccs3)ccc21`, the growth is -72.8% (active).

Regarding `CC(=O)c1ccc(-n2c(-c3cc(-c4ccsc4)n[nH]3)n[nH]c2=S)cc1`, the growth is 106% (inactive).

As to `CCN(CC)Cc1cc(Nc2ccnc3cc(Cl)ccc23)cc(-c2ccc(Cl)cc2)c1O`, the growth was 10% (active).

For the molecule `O=C(NCC(c1ccsc1)N1CCCCCC1)c1ccc(C(F)(F)F)cc1` (stereo unspecified), the growth was 98.5% (inactive).

As to `COc1cc(NC(C)CCCN)c2ncccc2c1Oc1ccc(Cl)cc1` (stereo unspecified), the growth is 88.1% (inactive).

As for `O=C(c1ccccc1)N(CCCCl)C(=O)N(CCCCl)C(=O)c1ccccc1`, the growth is 91.8% (inactive).

In the case of `COc1ccc(C2=CC(c3ccc(OC)cc3Br)N3C=CSC3=N2)cc1` (stereo unspecified), the growth is 89.9% (inactive).

Take `CC(=O)c1nn(-c2ccccc2)/c(=N\N=C\c2coc3ccc(F)cc3c2=O)s1`: the growth was 102% (inactive).

Take `O=C(c1ccc(C(F)(F)F)c(Cl)c1)N(Cc1ccc(Cl)cc1)c1ccc(-c2cc(C(F)(F)F)[nH]n2)c(O)c1`: the growth was 1.34% (active).

With `C/C(=N\OC(=O)Nc1cccc(Cl)c1)c1ccccc1`, the growth is 98.2% (inactive).

As for `C/C(=C\C(=N\N=C(N)N)c1ccc(Cl)cc1)c1ccc(Cl)cc1`, the growth is -64.6% (active).

In the case of `O=C(NO)c1ccc(NCc2csc3ccccc23)cc1`, the growth was 60.8% (inactive).

For `C#CC[C@@H]1C[C@]2(C)[C@H]3CC=C4[C@H]5CC(C)(C)CC[C@]5(C(=O)NCCCCN)CC[C@@]4(C)[C@]3(C)CC[C@H]2C(C)(C)[C@H]1OC(C)=O`, the growth was 85% (inactive).

For the molecule `Oc1ccc(Cl)cc1-c1cc(-c2ccccc2Cl)[nH]n1`, the growth is 71.1% (inactive).

In the case of `CC1C2CCC(C2)C1COCCOCCO` (stereo unspecified), the growth is 107% (inactive).

For `O=C1C(Cl)=C(N/N=c2/[nH][nH]/c(=N/NC3=C(Cl)C(=O)c4ccccc4C3=O)c3ccccc23)C(=O)c2ccccc21`, the growth is 84.8% (inactive).

As for `COc1ccc(/C=c2\c(=O)n(-c3ccccc3)c3nn4c(n23)=NNC42CCCCC2)cc1`, the growth is 97.8% (inactive).

As to `CCNC(=S)N(Cc1ccccc1)Cc1ccccc1`, the growth is 105% (inactive).

Regarding `N#CC1=C(N)Oc2nc[nH]c(=O)c2C1c1cccs1` (stereo unspecified), the growth is 112% (inactive).

In the case of `CCN(C(=O)Nc1cccc2ccccc12)c1ccccc1`, the growth was 90.6% (inactive).

As to `COc1ccc(-c2nc(-c3cc(OC)cc(OC)c3)[nH]c2-c2ccc(OC)cc2)cc1`, the growth is 70.9% (inactive).
